Each structure is given as a SMILES string.
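Note: KINOMEscan kinase panel screen.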

The assay has as its system SYK. The note with it: concentration: 1 μM, replicates: in singlicate; n = 1.
For the compound `O=C(Nc1n[nH]c2nc(-c3nccs3)c(Br)cc12)C1CCCC1` [SB-742609], the “%Inh” value worked out at 20%.

For the compound `CC1=C(C(=O)Nc2cc3cn[nH]c3cc2F)C(c2ccc(C(F)(F)F)cc2)CC(=O)N1` (stereo not shown) [GSK429286], the “%Inh” value is on record as 4%.

Regarding `Cl.O=C(Nc1cccc(-c2nn3ncccc3c2-c2ccnc(Nc3cccnc3)n2)c1)c1c(F)cccc1F` [GSK312879], the “%Inh” value worked out at 3%.

With `Cc1ccc(NC(=O)Nc2cccc(Cl)c2)cc1-c1ccc(C(=O)Nc2ccncc2)cc1` [GSK1398468], the “%Inh” value worked out at 3%.

On to `CC(=O)Nc1nc2cnc(Nc3cc(NC(=O)c4cccc(CCC#N)c4)ccc3C)nc2s1`, for which the “%Inh” value is reported as 15%.

As for `COc1cccc(NC(=O)NC2CCN(c3ccnc(Nc4ccc(F)cc4)n3)C2)c1` (stereo not shown) [GSK1379721], the “%Inh” value is given as 0%.

As to `CS(=O)(=O)c1ccc(-c2nc3n(c2-c2ccncc2)CCC3)cc1` [SKF-105942], the “%Inh” value is 11%.

As to `CCCc1ccc(S(=O)(=O)NC2CCN(c3ccnc(Nc4ccc(F)cc4)n3)C2)cc1` (stereo not shown) [GSK1379715], the “%Inh” value is on record as 0%.

On to `O=S(=O)(c1ccc(-c2ccnc3[nH]ccc23)cc1)N1CCCC1` [GSK846226], for which the “%Inh” value is reported as 13%.

As to `Cc1ccc(NC(=O)Nc2cc(C(C)(C)C)nn2-c2ccccc2)cc1` [GSK1014915], the “%Inh” value came to 28%.

As to `CN(C)CCN(C)C(=O)c1cc(-c2ccncc2)c(-c2ccc(Cl)c(O)c2)o1.Cl.Cl` [SB-710397], the “%Inh” value worked out at 17%.

Take `O=C(O)COc1ncnc2cc(-c3ccc4[nH]ncc4c3)sc12`: the “%Inh” value is 0%.

As for `Cc1cccc(-c2nc(C)cc(Nc3ccncc3)n2)n1` [GSK257997], the “%Inh” value is 34%.

For the origin of these results see PMC5540273 (PLoS ONE, 2017).
